From the supplement of paper PMC12636033
± gives the standard deviation of the averaged measurements. In all, about 33,000 sequences were measured (“E-score (rank enrichment, -0.5 to 0.5)”: median about -0.0028, highest 2% from about 0.23 on). The entries come from a sample that favours the highest values as a whole.

Tested on: 2Sb-muMax20 (muMax20 with two 1,3-bis(methyl)benzene Cys staples, A13C/A17C and Q88C/A92C, C-terminal Lys)
Assay: PBM 8-mer E-score (E-score (rank enrichment, -0.5 to 0.5)); higher = stronger preferential binding
Experimental: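 Protein binding microarray (universal PBM chip covering all 10-mers in fixed probe flanks) with chemically synthesized human Max(13-93) bHLH-LZ analogs (not full-length Max) bearing noncanonical residues (hArg, Tha, Aib, Nle at 65) and aromatic Cys staples. Read-out per 8-mer (and its reverse complement): E-score (rank-based enrichment, -0.5 to 0.5) and Z-score of median probe intensity.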

| Sequence | PBM 8-mer E-score |
| --- | --- |
| TTATATAA | 0.241 ± 0.086 |
| TCCCACCA | -0.0255 ± 0.1 |
| CGCCCACG | -0.0314 ± 0.056 |
| ACGTGTAT | 0.35 ± 0.016 |
| AACATGGA | -0.00271 ± 0.005 |
| GATTGCCC | -0.0998 ± 0.019 |
| AGGGGTGG | 0.287 ± 0.046 |
| AGCAGTTC | 0.00143 ± 0.078 |
| GAAAACGA | -0.0116 ± 0.016 |
| ATTAATTG | 0.175 ± 0.039 |
| CCGCTGCC | -0.123 ± 0.029 |
| CCAATCTA | 0.094 ± 0.0061 |
| ATGCGAGC | 0.00876 ± 0.045 |
| CACTTGGG | 0.176 ± 0.012 |
| ATCCCACC | 0.193 ± 0.054 |
| CACGCGTG | 0.303 ± 0.039 |
| GACAGGAC | -0.0924 ± 0.0031 |
| CAATGCTC | -0.0184 ± 0.021 |
| GCACGGTA | -0.226 ± 0.0061 |
| AATGAACA | 0.129 ± 0.016 |
| CTTTCTCC | 0.00231 ± 0.006 |
| AAGTTGAA | 0.0152 ± 0.0042 |
| ATAAATAA | 0.111 ± 0.012 |
| AGCATAAG | 0.0893 ± 0.055 |
| CACGTGAA | 0.369 ± 0.02 |

| Sequence | PBM 8-mer E-score |
| --- | --- |
| ATCCCCCC | -0.321 ± 0.063 |
| ACCTTGCA | 0.0732 ± 0.0055 |
| CATCCTAG | 0.0659 ± 0.037 |
| CCTTCACA | 0.298 ± 0.014 |
| GCTGGGAA | -0.192 ± 0.031 |
| CGCCCCCA | -0.0972 ± 0.11 |
| ATTGTAGC | -0.106 ± 0.0083 |
| ATTGTATG | 0.172 ± 0.066 |
| ACTTACTA | 0.258 ± 0.042 |
| CCGCCTCG | -0.04 ± 0.07 |
| GGGCTTAA | 0.0764 ± 0.033 |
| ACATACAT | 0.273 ± 0.025 |
| ACGTGCAT | 0.199 ± 0.0073 |
| AAAAGCTC | -0.0474 ± 0.048 |
| ACCCACCA | 0.274 ± 0.027 |
| CACGTGCA | 0.417 ± 0.026 |
| GGCGCGAC | -0.163 ± 0.064 |
| CTCGCGAC | 0.107 ± 0.013 |
| ACGCCCCA | 0.287 ± 0.062 |
| GCCAACTA | 0.0147 ± 0.076 |
| ATTCGGAG | -0.0732 ± 0.026 |
| GAATAACA | 0.186 ± 0.011 |
| GCCACTCC | -0.166 ± 0.023 |
| AGCACAGA | 0.00824 ± 0.026 |
| CAATAGGG | 0.0594 ± 0.051 |

| Sequence | PBM 8-mer E-score |
| --- | --- |
| GCAGGAAA | 0.00101 ± 0.013 |
| CATAAATA | 0.293 ± 0.029 |
| ACGCCCCT | 0.109 ± 0.11 |
| AAACAAAA | 0.133 ± 0.04 |
| AGTAGAAT | 0.192 ± 0.0085 |
| AAACTTGA | 0.163 ± 0.048 |
| GCCCATAA | 0.0149 ± 0.062 |
| AAAAACAA | 0.158 ± 0.049 |
| CGCATGCG | 0.279 ± 0.067 |
| ACATAGTA | 0.141 ± 0.013 |
| ATCGCGAA | 0.0277 ± 0.02 |
| ATAAGGAT | 0.277 ± 0.0071 |
| TCGCCCAA | -0.0719 ± 0.021 |
| CAGAGGCG | -0.0537 ± 0.004 |
| AGGGTTGC | -0.0164 ± 0.024 |
| ACACCCCA | 0.224 ± 0.036 |
| AGGAGGGC | -0.0974 ± 0.038 |
| GATAACTA | 0.237 ± 0.0032 |
| GAGTATTA | 0.12 ± 0.024 |
| AGGTAGCA | 0.107 ± 0.065 |
| CAGTGAAG | -0.0862 ± 0.073 |
| GAAGTTTA | -0.0783 ± 0.12 |
| GAAAGCTA | 0.0215 ± 0.023 |
| AACAATTG | 0.143 ± 0.022 |
| CGTCCCTC | -0.107 ± 0.023 |

| Sequence | PBM 8-mer E-score |
| --- | --- |
| AGTCTAAT | 0.0498 ± 0.0033 |
| AGCCCACC | -0.043 ± 0.018 |
| ATGGCTAC | 0.106 ± 0.049 |
| CACATTAG | -0.00967 ± 0.014 |
| TATTAAAA | 0.142 ± 0.065 |
| CATAGATG | -0.111 ± 0.065 |
| ATATAGCA | 0.175 ± 0.016 |
| ATATTAAA | 0.234 ± 0.046 |
| ACACGTAC | 0.0764 ± 0.051 |
| CGTGGAGA | 0.0751 ± 0.065 |
| ATAAAAGC | 0.113 ± 0.0099 |
| AATACAAT | 0.105 ± 0.028 |
| CATAGCTA | 0.17 ± 0.065 |
| CCTCCCCA | 0.346 ± 0.046 |
| AGCTTCTA | -0.0235 ± 0.043 |
| AGGGGTAG | 0.309 ± 0.059 |
| ATCGTAAA | 0.0946 ± 0.014 |
| AATATCCG | -0.0514 ± 0.051 |
| CTTAGCCA | -0.0016 ± 0.011 |
| CGATAACG | -0.0616 ± 0.034 |
| CACGCGGG | 0.115 ± 0.007 |
| ACATGTTG | 0.289 ± 0.023 |
| GGATGGCA | 0.267 ± 0.059 |
| CAAATACC | 0.0305 ± 0.029 |
| GATGATCC | -0.0779 ± 0.039 |

| Sequence | PBM 8-mer E-score |
| --- | --- |
| CCCGCCCG | 0.116 ± 0.12 |
| AACAATTC | 0.141 ± 0.011 |
| CCAACCCC | 0.19 ± 0.044 |
| AATTGCTA | 0.268 ± 0.048 |
| AATTAATA | 0.217 ± 0.011 |
| AACCCCAT | 0.156 ± 0.03 |
| ACACCTAT | 0.0344 ± 0.0022 |
| CACATATA | 0.21 ± 0.068 |
| GAGTTCCA | -0.117 ± 0.052 |
| CAGCTCAG | -0.0712 ± 0.0083 |
| TATAAACA | 0.156 ± 0.011 |
| GTTCAGGA | -0.184 ± 0.021 |
| ACCACGAC | -0.0523 ± 0.04 |
| AAAATGAC | 0.134 ± 0.0081 |
| ACAGTGAT | 0.142 ± 0.065 |
| ATGTTAAC | 0.306 ± 0.013 |
| CCCCGTAA | 0.276 ± 0.014 |
| CTAAGGTC | 0.0156 ± 0.022 |
| ACACGAGA | -0.125 ± 0.065 |
| CTGAACTA | -0.149 ± 0.065 |
| GCCCGCCA | 0.0111 ± 0.022 |
| AATGCTAT | 0.0731 ± 0.033 |
| GCACGTAC | 0.0889 ± 0.026 |
| ACAGGTCT | -0.101 ± 0.015 |
| ACAATAAT | 0.2723 ± 0.0017 |

| Sequence | PBM 8-mer E-score |
| --- | --- |
| CATTGTAC | 0.238 ± 0.031 |
| ACATGTTA | 0.2525 ± 0.0013 |
| GACGTATA | 0.0136 ± 0.0084 |
| CTGGCGCA | -0.166 ± 0.074 |
| ACGATAAA | 0.014 ± 0.017 |
| TACACACA | 0.00095 ± 0.038 |
| GTGCACAC | -0.0164 ± 0.1 |
| ATGGGGAG | 0.252 ± 0.011 |
| CGAATGCG | -0.0308 ± 0.079 |
| ATGGGGTC | 0.0475 ± 0.043 |
| CGATGGTA | -0.0858 ± 0.023 |
| GGCCCCAC | 0.103 ± 0.019 |
| AACCACGT | 0.304 ± 0.0045 |
| AATACGTA | 0.231 ± 0.019 |
| ACCCACGT | 0.35 ± 0.025 |
| AGACCGCC | -0.0551 ± 0.0086 |
| GAATAAAA | 0.0229 ± 0.074 |
| CCCACGCG | 0.221 ± 0.031 |
| CCCACTAA | 0.177 ± 0.014 |
| ACACATAT | 0.124 ± 0.021 |
| ACCGGCTA | -0.152 ± 0.016 |
| AGTGGGGC | 0.0302 ± 0.058 |
| AGTTAATA | 0.184 ± 0.015 |
| CTGTATGC | 0.0233 ± 0.062 |
| ACTTCAGA | -0.161 ± 0.095 |

| Sequence | PBM 8-mer E-score |
| --- | --- |
| CGTGTTCC | -0.101 ± 0.093 |
| GATGGGTA | 0.246 ± 0.021 |
| ATCACGTA | 0.163 ± 0.032 |
| AAATTATG | 0.168 ± 0.0019 |
| GCCTCCCA | -0.128 ± 0.085 |
| AATATCGT | 0.091 ± 0.0052 |
| CGAATGCC | -0.00354 ± 0.078 |
| AGCGTCGG | -0.117 ± 0.08 |
| AAAAAAAG | 0.126 ± 0.056 |
| ATCCCCAT | 0.118 ± 0.011 |
| ACTTGGGG | 0.3507 ± 0.0032 |
| ACCGGGAT | -0.253 ± 0.025 |
| CTCCCGCA | 0.0448 ± 0.016 |
| CACATTAC | 0.235 ± 0.017 |
| GTAGGGGA | 0.24 ± 0.067 |
| AACACGTG | 0.4538 ± 0.0037 |
| GGACACAA | 0.238 ± 0.045 |
| AAGGTACT | -0.0359 ± 0.027 |
| GGTTCCAC | -0.0645 ± 0.035 |
| GTCCATTA | 0.107 ± 0.015 |
| CGGCTGAG | -0.16 ± 0.018 |
| GTCCCCAA | 0.0368 ± 0.035 |
